This is part of a sample that, as a whole, favours compounds with a hit. Of some 79,000 tested, about 15% had one in any assay. A number with no mark means an inactive call. The source made the active and inactive calls. Cut-off read from the data, not from the text of the source: active = growth inhibition above about 70%; inactive = the rest.
Assay: NCI Yeast Anticancer Drug Screen. Data for the bub3 strain (AID 167)
Conditions: S. cerevisiae bub3 mutant strain, active compounds read high
Procedure: Growth inhibition of yeast strains with defined genetic alterations is measured as a screen for potential anti-cancer activity. Selected strains with alterations in DNA damage repair or cell cycle control were exposed to compounds and growth inhibition was measured relative to vehicle treated controls. The strain used in this assay is bub3

[1] = at 5.0 µM (retest, dose inferred, filed as 0.5)
[2] = at 50.0 µM (retest, dose inferred, filed as 5.0)

Structure (SMILES)	growth inhibition (at 1.2 µM)	growth inhibition (at 3.7 µM)	growth inhibition [1]	growth inhibition (at 11.0 µM)	growth inhibition (at 33.0 µM)	growth inhibition [2]	growth inhibition (at 50.0 µM)	growth inhibition (at 100.0 µM)
CC(C)NC(=O)OCc1c(COC(=O)NC(C)C)c(-c2ccc(Cl)c(Cl)c2)n2c1CCC2	-65%	-66%	18%	-69%	-34%	79% (active)	17.4%	63%
CCCS(=O)(=O)Nc1ccc(Nc2c3ccccc3nc3ccccc23)c(OC)c1	-67%	-49%	40%	-45%	-16%	98% (active)	37.6%	65%
Cc1cc2c(cc1C(=O)CCC(=O)O)CC1(C2)Cc2cc(C)c(C(=O)CCC(=O)O)cc2C1	-4%	0%	13%	9%	17%	62%	54.8%	54%
CC(=O)OCC(=O)C1(O)CCC2C3CCC4CCCCC4(C)C3CCC21C (stereo not given)	-24%	-13%	56%	26%	46%	74% (active)	76% (active)	82% (active)
N#CN1C2CCC1CC(=O)C2	14%	23%	39%	15%	27%	12%	57.3%	31%
